We go through 38 molecules from PubChem BioAssay (NCI).

The panel holds about 83,000 compounds, 20% with a hit somewhere; the sample as a whole holds those more often.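 Compound tested at a single concentration for 48 hours in 96-well plates; a percent growth value below 10 was scored as active.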 Activity calls are given as the source filed them.

The test system of the first experiment is UACC-62 melanoma. The experiment is described as follows: NCI-60 one-dose screen, 48 h (100 = growth as untreated, 0 = no growth, -100 = all killed). To be noted: 10 µM unless noted.
As to `C[C@H]1[C@@H]2[C@H]3CC[C@@H]4[C@@]5(C)Cc6c([nH]c7ccccc67)C(C)(C)[C@@H]5CC[C@@]4(C)[C@]3(C)CC[C@]23CO[C@]1(C)[C@@H](C(=O)/C=C/c1ccccn1)C3`, the growth is 79% (inactive).
For the molecule `CCCC1CCCCN1C(=O)OCC(C)C` (stereo not given), the growth was 103% (inactive).
In the case of `N#CC1C(=N)Cc2ccccc2-c2ccccc21` (stereo not given), the growth is 39.1% (inactive).
The same measure, in the same setting: to `Cc1cc(C)nc(NC(N)=NCCc2ccccc2)n1` belongs 38% (inactive).
In the case of `N=c1c(S(=O)(=O)c2ccccc2)cc2c(=O)n3ccccc3nc2n1C1CCCC1`, the growth is 80.2% (inactive).
For the molecule `CCOc1ccc(NC(=O)c2ccccc2-c2ccccc2C(=O)O)cc1`, the growth was 99.2% (inactive).
The same measure, in the same setting: to `CC(C)=CCC/C(C)=C/CC/C(C)=C/CC/C(C)=C/CSC[C@H](NC(=O)CCCCCN1CCN(C)CC1)C(=O)NC1CCCCC1` belongs 87.6% (inactive); to `O=C(/C=C/c1ccc2ccccc2c1)Nc1ncc(Cc2ccccc2)s1`, 59.8% (inactive).
Regarding `C=C(C)[C@@H]1CC[C@]2(C(=O)O)CC[C@]3(C)[C@H](CC[C@@H]4[C@@]5(C)C/C(=C/c6ccc(OC)cc6)C(=O)C(C)(C)[C@@H]5CC[C@]43C)[C@@H]12`, the growth was 17.1% (inactive).
Consider `C=C(C)[C@@H]1CC[C@]2(C=NCCCNCCCCNCCCN)CC[C@]3(C)[C@H](CC[C@@H]4[C@@]5(C)CCCNC(C)(C)[C@@H]5CC[C@]43C)[C@@H]12`, for which the growth was 100% (inactive).
As to `Nc1ccc(Br)cn1`, the growth is 97.3% (inactive).
In the case of `COc1ccc(C2CC(=O)c3c(nc4ccc(Cl)cc4c3N)C2)cc1` (stereo not given), the growth is 99.5% (inactive).
Turning to `COc1cc2c(cc1-c1c(C)noc1C)ncc1nc(C3CCC(F)(F)CC3)n([C@@H](C)COC(F)F)c12`, the growth is 20.2% (inactive).
Same read-out and setting: to `CC1(n2nnnc2N2CCCN(c3ncccc3N)CC2)CCC1` belongs 94.9% (inactive); to `COc1cc(-c2nc(-c3ccccc3)c(-c3ccccc3)[nH]2)cc(OC)c1O`, -60.6% (active).
For the molecule `C=C(C)[C@@H]1CC[C@]2(C(=O)O)CC[C@]3(C)[C@H](CC[C@@H]4[C@@]5(C)C/C(=C/c6cccc(I)c6)C(=O)C(C)(C)[C@@H]5CC[C@]43C)[C@@H]12`, the growth is 30.9% (inactive).
For `NC1=NN=C2N(N)C(=O)c3cnn(-c4ccccc4)c3N2c2nc(-c3ccccc3)cc(-c3ccccc3)c21`, the growth was 82.9% (inactive).
As for `CCSc1ncnc2c1ncn2C1OC(CO)C(O)C1O` (stereo not given), the growth is 50.7% (inactive).
Consider `COc1ccc(-c2nc3ccccn3c2-c2nc3ccc(Cl)cc3[nH]2)cc1`, for which the growth was 86.3% (inactive).
In the case of `CC(=O)OC[C@]12CC[C@@H](/C(C)=N/O)[C@@H]1[C@H]1CC[C@@H]3[C@@]4(C)CCCNC(C)(C)[C@@H]4CC[C@@]3(C)[C@]1(C)CC2`, the growth is 66.5% (inactive).
Regarding `OCC12CCCC(CO)(COC1)C2O` (stereo not given), the growth is 107% (inactive).
Consider `Brc1ccc(Cn2nnnc2-c2ccn(-c3ccccc3)n2)cc1`, for which the growth was 53% (inactive).
For the molecule `COC(=O)c1cc(=O)nc(N/N=C/c2ccc(C)cc2)s1`, the growth is 115% (inactive).
Take `CC1(C)CC[C@]2(C(=O)Nc3ccccn3)CC[C@]3(C)C(=CC[C@@H]4[C@@]5(C)C/C(=C/c6ccncc6)C(=O)C(C)(C)[C@@H]5CC[C@]43C)[C@@H]2C1`: the growth is 23.9% (inactive).
In the case of `COc1ccc(OCC(CO)N2CCN(c3ccccc3)CC2)cc1` (stereo not given), the growth is 97.2% (inactive).
Turning to `Clc1ccc2[nH]cc(-c3nc(-c4c[nH]c5ncccc45)cs3)c2c1`, the growth was 44.2% (inactive).
`C=C(C)[C@@H]1CC[C@]2(CN)CC[C@]3(C)[C@H](CC[C@@H]4[C@@]5(C)CCC(=O)NC(C)(C)[C@@H]5CC[C@]43C)[C@@H]12`: the growth is 82.5% (inactive).
As for `C/C(=N\Nc1ccc2ccccc2n1)c1ccccn1`, the growth is -54.8% (active).
For `C[N+](C)(CCCCCC[N+](C)(C)C1c2ccccc2-c2ccccc21)C1c2ccccc2-c2ccccc21`, the growth is 108% (inactive).

The test system of the next experiment is LOX IMVI melanoma. The experiment is described as above. The settings on record: 10 µM unless noted.
Take `CCCCC[C@H]1C/C=C2/C(=O)C=C[C@@H]2C/C=C\CCCC(=O)O[C@@H](CCCCC)C/C=C2/C(=O)C=C[C@@H]2C/C=C\CCCC(=O)O1`: the growth was -87.1% (active).
With `CC(C)=CCC/C(C)=C/CC/C(C)=C/CC/C(C)=C/CSC[C@H](NC(=O)CCCCCN1CCN(C)CC1)C(=O)NC1CCCCC1`, the growth is 68.5% (inactive).
Turning to `COc1ccc2c(c1)c(-c1nc(-c3cn(C)c4ncccc34)cs1)cn2CCCN1CCCCC1`, the growth was 28.3% (inactive).
For the molecule `C#CCC(C)(O)/C=C/C1=C(C)CCCC1(C)C` (stereo not given), the growth was 96.4% (inactive).
`COc1cccc(-c2nn(-c3ccccc3)cc2-c2ccnc(NCCNS(=O)(=O)c3ccc(Cl)cc3)c2)c1`: the growth is 24.5% (inactive).
On the same count and under the same terms, to `COc1cc2c(cc1-c1c(C)noc1C)ncc1nc(C3CCC(F)(F)CC3)n([C@@H](C)COC(F)F)c12` belongs 11% (inactive); to `O=C(O[C@@H]1Cc2c(O)cc(O)cc2O[C@@H]1c1cc(O)c(O)c(O)c1)c1cc(O)c2c(c1)OCO2`, 95.6% (inactive); to `COc1cc(-c2nc(-c3ccccc3)c(-c3ccccc3)[nH]2)cc(OC)c1O`, -47.7% (active).
Same read-out and setting: the same measure for `OCC12CCCC(CO)(COC1)C2O` (stereo not given): 98.6% (inactive).
The same measure, in the same setting: to `Cc1ccc(N(CC(=O)Nc2ccc(S(=O)(=O)N3CCC(N4CCCC4)CC3)cc2)S(=O)(=O)c2ccc(Cl)cc2)cc1` belongs -88.5% (active); to `CC[C@]12C=CCN3CC[C@@]4(c5cc([C@H]6CCC(=O)N6)c(OC)cc5N(C)[C@H]4[C@@](O)(C(=O)OC)[C@@H]1OC(C)=O)[C@@H]32`, 108% [2.5 µM] (inactive); to `COC(=O)c1cc(=O)nc(N/N=C/c2ccc(C)cc2)s1`, 109% (inactive).
As to `Cc1ccc2oc(=O)cc(-c3sc(N4CCCCC4)nc3-c3ccccc3)c2c1`, the growth is 91.2% (inactive).
For `Nc1c(C(=O)Nc2cccc3ccccc23)sc2nc3c(cc12)CCCC3`, the growth was 38.6% (inactive).
Still for that read-out and setting: to `C/C(=N\Nc1ccc2ccccc2n1)c1ccccn1` belongs -19.8% (active); to `C[N+](C)(CCCCCC[N+](C)(C)C1c2ccccc2-c2ccccc21)C1c2ccccc2-c2ccccc21`, 104% (inactive).
